Reference: PubChem BioAssay (NCI)
Values joined by “and” are separate entries in the source; they are usually repeats but may differ in a detail not shown here. Equal values may be shown once. The panel holds about 83,000 compounds, 20% with a hit somewhere; the sample as a whole holds those more often.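 Cells were grown in 96-well plates and exposed to the test compound at a single concentration for 48 hours; results are reported as percent growth, with values below 10 considered active.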 Active and inactive are the calls of the source. Where a SMILES comes first, the peptide text is derived from it. [ ]: non-standard residue; d: D form. ξ: configuration not given here. ξV = CC(C)C(N)C(=O)O

Experiments:
Test in all cases: NCI-60 one-dose screen, 48 h (100 = growth as untreated, 0 = no growth, -100 = all killed)
[1] = tested on: T-47D breast; details: 10 µM
[2] = tested on: MDA-MB-435 melanoma; details: 10 µM
[3] = tested on: SW-620 colon; details: 10 µM
[4] = tested on: MCF7 breast
[5] = tested on: HCT-116 colon; details: 10 µM
[6] = tested on: HCC-2998 colon; details: 10 µM
[7] = tested on: KM12 colon; details: 10 µM
[8] = tested on: BT-549 breast; details: 10 µM

SMILES | growth [1] | growth [2] | growth [3] | growth ([4]; 10 µM) | growth [5] | growth [6] | growth [7] | growth [8] | growth ([4]; 100 µM)
O=C(Nc1ccc(C(=O)O)c(O)c1)c1ccccc1 | 101% (inactive) and 104% (inactive) | 99% (inactive) and 99.1% (inactive) | 99% (inactive) and 113% (inactive) | 102% (inactive) and 95.6% (inactive) | 107% (inactive) and 101% (inactive) | 102% (inactive) and 106% (inactive) | 120% (inactive) | – | –
O=C1NC(=O)c2cc([N+](=O)[O-])ccc21 | 103% (inactive) | 105% (inactive) | 103% (inactive) | 107% (inactive) | 116% (inactive) | 102% (inactive) | 110% (inactive) | 123% (inactive) | –
CC(C)C(NC(=O)CN)C(=O)O (centres undefined) (H-Gly-[ξV]-OH) | 102% (inactive) | 104% (inactive) and 101% (inactive) | 117% (inactive) and 101% (inactive) | 106% (inactive) and 101% (inactive) | 96.9% (inactive) and 107% (inactive) | 103% (inactive) and 106% (inactive) | 109% (inactive) and 106% (inactive) | – | –
COC(=O)C1C(O)C(C)C(O)C(C)C=C(C)C2=C3C(=C(C)C(=O)c4c(O)c(c(C)c(OC(C)=O)c43)NC(=O)C(C)=C/C=C\C(C)C(O)C(C)C1O)OCO2 (centres undefined) | 117% (inactive) | 130% (inactive) | 103% (inactive) | 103% (inactive) | 96% (inactive) | 145% (inactive) | 103% (inactive) | – | –
CCCCCCCCCCSC(=N)N | -5.33% (active) | 30% (inactive) | -5.44% (active) | 8.06% (active) | 23.4% (inactive) | -27.2% (active) | 23.2% (inactive) | 85.9% (inactive) | –
COC(=O)C1=COC(C)C2C[n+]3ccc4c([nH]c5ccccc54)c3CC12 (centres undefined) | 100% (inactive) and 91.5% (inactive) | 106% (inactive) and 109% (inactive) | 100% (inactive) and 84% (inactive) | 96% (inactive) and 79.2% (inactive) | 98.4% (inactive) and 99.5% (inactive) | 111% (inactive) and 94.1% (inactive) | 102% (inactive) and 97.8% (inactive) | – | 28.2% (inactive) and 1% (active)
COc1c(O)cc2oc3cc(O)c(CC=C(C)C)c(O)c3c(=O)c2c1CC=C(C)C | 48% (inactive) | 70.1% (inactive) | 60.9% (inactive) | 16.8% (inactive) | 23.7% (inactive) | 42.1% (inactive) | 38.1% (inactive) | – | –
O=C(O)COc1ccc(OCC(=O)O)cc1 | 5.61% (active) | 30.4% (inactive) | 15.1% (inactive) | 6.66% (active) | 9.02% (active) | -34.2% (active) | 8.16% (active) | – | –
Clc1ccc(/C=C/c2ccccn2)c(Cl)c1 | 47.5% (inactive) | 104% (inactive) | 86% (inactive) | 7.59% (active) | 77.7% (inactive) | 77.9% (inactive) | 71.4% (inactive) | – | –
CS(=O)(=O)OC1CC(n2ccc(=O)[nH]c2=O)OC1COC(c1ccccc1)(c1ccccc1)c1ccccc1 (centres undefined) | 96.7% (inactive) | 125% (inactive) | 105% (inactive) | 97.3% (inactive) | 92.9% (inactive) | 106% (inactive) | 93.5% (inactive) | 99.4% (inactive) | –
CCCCCCCCCCCCCCCCCCOCC(COP(=O)([O-])OCC[N+](C)(C)C)OC (centres undefined) | 88% (inactive) | 103% (inactive) | 70.1% (inactive) | 81.4% (inactive) | 65.1% (inactive) | – | 29.7% (inactive) | 97.1% (inactive) | –
N=S(c1ccccc1[N+](=O)[O-])c1ccccc1[N+](=O)[O-] | -2.34% (active) | 62.1% (inactive) | 17.9% (inactive) | -53.7% (active) | 5.85% (active) | 90.4% (inactive) | 88.8% (inactive) | 84.7% (inactive) | –
Nc1nc(=S)c2ncn(C3OC(CO)C(O)C3O)c2[nH]1 (centres undefined) | 121% (inactive) and 35.2% (inactive) | 109% (inactive) and 17.7% (inactive) | 107% (inactive) and 35.9% (inactive) | 123% (inactive) and 9.98% (active) | 107% (inactive) and 17.3% (inactive) | 109% (inactive) and 23% (inactive) | 104% (inactive) and 19.8% (inactive) | 126% (inactive) and -1.38% (active) | –
CO[C@H](C(=O)[C@@H](O)[C@@H](C)O)[C@@H]1Cc2cc3cc(OC4CC(OC5CC(O)C(O)C(C)O5)C(O)C(C)O4)c(C)c(O)c3c(O)c2C(=O)[C@H]1OC1CC(OC2CC(OC3CC(C)(O)C(O)C(C)O3)C(O)C(C)O2)C(O)C(C)O1 (some centres undefined) | 7.17% (active) | -62.9% (active) | -25.1% (active) | -3.56% (active) | 5.29% (active) | – | -5.71% (active) | -19.9% (active) | –
